Results as given in the supplement of paper PMC11732987, “Enantioselective OTUD7B fragment discovery through chemoproteomics screening and high-throughput optimisation” (Communications Chemistry, 2025).

Tests used:
Assay in all cases: log2 ratio of Biotin-Ahx-Ub-VS probe labelling (compound/DMSO); higher = less target engagement, active = hit call of the paper (q ≤ 0.05, log2 ratio ≤ -1)
Conditions in all cases: treatment time: 3 h
[1] = compound: CCC1N(CCc2sccc12)C(=O)CCl
Procedure, shortened: (§1)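 For activity-based profiling, 495 µg portions of HEK293T lysate in Tris/CHAPS/IGEPAL buffer with protease inhibitors were treated in triplicate with compound at 50 or 200 µM or with DMSO for 3 h. A 1 h incubation with Biotin-Ahx-Ub-VS (0.5 µM final) followed, then NeutrAvidin enrichment, LysC and trypsin digestion and diaPASEF LC-MS/MS. The compound/DMSO base-two log ratios were averaged from median-normalised label-free quantities using an unpaired t-test. Proteins needed at least 2 unique peptides to be included.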

[2] = compound: CN1c2ccccc2C(CS1(=O)=O)NC(=O)CCl
Procedure, shortened: as §1

[3] = compound: Cl.ClCC(=O)N1CCc2ncncc2C1
Procedure, shortened: as §1

[4] = compound: Cl.Cn1ncc2C(CCCc12)NC(=O)CCl
Procedure, shortened: as §1

[5] = compound: ClCC(=O)NC1CCOc2ccccc12
Procedure, shortened: as §1

[6] = compound: ClCC(=O)NC1CCCc2ccccc12
Procedure, shortened: (§2)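 These values are averaged ratios of compound to vehicle, tested by unpaired t-test. HEK293T lysate (495 µg per sample) was preincubated in triplicate with compound across a concentration series or vehicle for 3 h and then with Biotin-Ahx-Ub-VS at 0.5 µM final for 1 h. Deubiquitinases carrying the probe were NeutrAvidin-enriched, digested with LysC and trypsin, and measured by diaPASEF LC-MS/MS. Ratios are expressed as log2 from global-median-normalised Spectronaut label-free quantities, and only proteins with two or more unique peptides were included.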

[7] = compound: ClCC(=O)N[C@@H]1CCCc2ccccc12
Procedure, shortened: as §2

[8] = compound: ClCC(=O)N[C@H]1CCCc2ccccc12
Procedure, shortened: as §2

[9] = compound: CCC1N(CCc2cc(OC)c(Cl)cc12)C(=O)CCl
Procedure, shortened: as §1

[10] = compound: CCCC1N(CCc2cc(OC)c(OC)cc12)C(=O)CCl
Procedure, shortened: as §1

[11] = compound: CN(Cc1cccc(Br)c1)C(=O)CCl
Procedure, shortened: as §1

[12] = compound: CN(Cc1cccc(OCc2ccccc2C)c1)C(=O)CCl
Procedure, shortened: as §1

[13] = compound: CN(Cc1ccccc1)C(=O)CCl
Procedure, shortened: as §1

[14] = compound: COc1ccc(CN(C)C(=O)CCl)cc1
Procedure, shortened: as §1

[15] = compound: COc1cccc(CN(CCCc2ccccc2)C(=O)CCl)c1
Procedure, shortened: as §1

[16] = compound: ClCC(=O)N1CCc2cc(Cl)c(Cl)cc2C1
Procedure, shortened: as §1

[17] = compound: ClCC(=O)N1CCc2nc(ncc2C1)-c1ccccc1
Procedure, shortened: as §1

[18] = compound: ClCC(=O)N1CCc2nocc2C1
Procedure, shortened: as §1

[19] = compound: ClCC(=O)N1CCc2scc(Br)c2C1
Procedure, shortened: as §1

[20] = compound: ClCC(=O)NC(C1CCCC1)c1cccs1
Procedure, shortened: as §1

Measured: log2 ratio of Biotin-Ahx-Ub-VS probe labelling

MINDY4 (UniProt Q4G0A6)
UniProt Q4G0A6, sequence (Q4G0A6 whole entry): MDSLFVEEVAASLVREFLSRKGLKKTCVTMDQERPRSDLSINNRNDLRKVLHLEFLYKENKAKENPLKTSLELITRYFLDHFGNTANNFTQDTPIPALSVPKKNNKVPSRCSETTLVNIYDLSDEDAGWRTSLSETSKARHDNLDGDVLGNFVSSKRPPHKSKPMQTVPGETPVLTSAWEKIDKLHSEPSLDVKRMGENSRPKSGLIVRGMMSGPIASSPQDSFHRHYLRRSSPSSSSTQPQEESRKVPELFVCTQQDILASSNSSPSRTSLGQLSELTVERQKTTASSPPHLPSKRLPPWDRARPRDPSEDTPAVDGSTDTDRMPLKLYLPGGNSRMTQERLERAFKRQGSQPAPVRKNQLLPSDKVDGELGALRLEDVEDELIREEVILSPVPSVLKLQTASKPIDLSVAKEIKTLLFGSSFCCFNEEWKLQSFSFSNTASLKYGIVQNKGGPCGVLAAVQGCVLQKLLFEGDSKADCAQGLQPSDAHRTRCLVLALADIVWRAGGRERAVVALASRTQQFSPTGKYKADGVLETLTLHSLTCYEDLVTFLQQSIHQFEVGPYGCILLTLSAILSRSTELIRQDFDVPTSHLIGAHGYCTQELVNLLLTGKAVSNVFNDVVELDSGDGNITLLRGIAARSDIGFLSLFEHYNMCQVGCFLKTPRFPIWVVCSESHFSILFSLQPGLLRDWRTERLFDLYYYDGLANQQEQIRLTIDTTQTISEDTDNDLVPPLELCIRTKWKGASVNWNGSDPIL
active: [2]; compound concentration: 50uM -4.18 | [6]; compound concentration: 0.78uM -2.83 | [6]; compound concentration: 1.56uM -3.43 | [6]; compound concentration: 3.13uM -2.24 | [6]; compound concentration: 6.25uM -2.62 | [6]; compound concentration: 12.5uM -1.89 | [6]; compound concentration: 25uM -2.3 | [6]; compound concentration: 50uM -2.78 | [6]; compound concentration: 100uM -2.85 | [6]; compound concentration: 200uM -2.45 | [7]; compound concentration: 1.56uM -1.89 | [7]; compound concentration: 3.13uM -2.16 | [7]; compound concentration: 6.25uM -1.61 | [7]; compound concentration: 25uM -2.02 | [7]; compound concentration: 50uM -1.96 | [7]; compound concentration: 100uM -1.48 | [7]; compound concentration: 200uM -1.33 | [8]; compound concentration: 0.78uM -2.37 | [8]; compound concentration: 1.56uM -1.3 | [8]; compound concentration: 3.13uM -1.21 | [8]; compound concentration: 6.25uM -3.95 | [8]; compound concentration: 12.5uM -1.25 | [8]; compound concentration: 25uM -1.1 | [8]; compound concentration: 50uM -1.99 | [8]; compound concentration: 100uM -1.91 | [8]; compound concentration: 200uM -2.54 | [11]; compound concentration: 200uM -1.19
inactive: [1]; compound concentration: 50uM -0.62 | [1]; compound concentration: 200uM 0.797 | [2]; compound concentration: 200uM 0.688 | [3]; compound concentration: 50uM 0.73 | [3]; compound concentration: 200uM -0.108 | [4]; compound concentration: 50uM 0.308 | [4]; compound concentration: 200uM 0.136 | [5]; compound concentration: 50uM 0.825 | [5]; compound concentration: 200uM 0.522 | [7]; compound concentration: 0.78uM -0.837 | [7]; compound concentration: 12.5uM -0.893 | [9]; compound concentration: 50uM 0.0614 | [9]; compound concentration: 200uM -0.042 | [10]; compound concentration: 50uM 0.725 | [10]; compound concentration: 200uM -0.113 | [11]; compound concentration: 50uM 0.681 | [12]; compound concentration: 50uM 0.702 | [12]; compound concentration: 200uM 0.585 | [13]; compound concentration: 50uM 0.106 | [13]; compound concentration: 200uM -0.273 | [14]; compound concentration: 50uM 0.675 | [14]; compound concentration: 200uM 0.712 | [15]; compound concentration: 50uM 0.722 | [15]; compound concentration: 200uM 0.797 | [16]; compound concentration: 50uM 0.706 | [16]; compound concentration: 200uM 0.819 | [17]; compound concentration: 50uM 0.669 | [17]; compound concentration: 200uM 0.652 | [18]; compound concentration: 50uM 0.0993 | [18]; compound concentration: 200uM 0.614 | [19]; compound concentration: 50uM 0.589 | [19]; compound concentration: 200uM 0.525 | [20]; compound concentration: 50uM 0.738 | [20]; compound concentration: 200uM 0.487

UniProt P51784
UniProt P51784, sequence (P51784 whole entry): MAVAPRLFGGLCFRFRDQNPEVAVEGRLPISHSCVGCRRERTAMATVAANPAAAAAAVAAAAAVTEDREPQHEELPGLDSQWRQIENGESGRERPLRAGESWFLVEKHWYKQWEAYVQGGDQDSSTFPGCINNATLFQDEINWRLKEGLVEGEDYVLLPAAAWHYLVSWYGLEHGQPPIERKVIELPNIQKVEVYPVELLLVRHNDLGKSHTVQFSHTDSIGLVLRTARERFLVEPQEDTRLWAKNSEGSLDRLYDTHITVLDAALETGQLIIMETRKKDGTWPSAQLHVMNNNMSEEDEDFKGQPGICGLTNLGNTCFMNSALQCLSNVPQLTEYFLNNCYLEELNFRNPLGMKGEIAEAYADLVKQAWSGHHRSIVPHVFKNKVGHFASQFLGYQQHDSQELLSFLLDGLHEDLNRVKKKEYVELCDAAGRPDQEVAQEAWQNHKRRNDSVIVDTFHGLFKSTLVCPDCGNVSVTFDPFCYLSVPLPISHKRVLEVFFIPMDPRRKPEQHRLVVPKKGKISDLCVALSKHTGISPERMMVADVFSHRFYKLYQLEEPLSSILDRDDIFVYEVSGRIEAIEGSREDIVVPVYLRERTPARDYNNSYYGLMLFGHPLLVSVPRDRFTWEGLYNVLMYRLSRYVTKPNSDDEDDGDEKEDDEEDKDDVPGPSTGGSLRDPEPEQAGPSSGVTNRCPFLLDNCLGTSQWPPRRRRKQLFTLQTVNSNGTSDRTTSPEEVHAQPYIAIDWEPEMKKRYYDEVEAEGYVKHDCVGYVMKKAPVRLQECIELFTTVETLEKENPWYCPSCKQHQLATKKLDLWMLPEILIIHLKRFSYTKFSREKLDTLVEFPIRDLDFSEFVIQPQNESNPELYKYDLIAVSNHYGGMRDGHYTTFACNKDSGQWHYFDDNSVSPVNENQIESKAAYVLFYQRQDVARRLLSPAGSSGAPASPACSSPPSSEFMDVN
inactive: [1]; compound concentration: 50uM 0.031 | [1]; compound concentration: 200uM -0.194 | [2]; compound concentration: 50uM -0.0381 | [2]; compound concentration: 200uM -0.118 | [3]; compound concentration: 50uM 0.0396 | [3]; compound concentration: 200uM -0.389 | [4]; compound concentration: 50uM 0.218 | [4]; compound concentration: 200uM 0.132 | [5]; compound concentration: 50uM 0.157 | [5]; compound concentration: 200uM -0.115 | [6]; compound concentration: 0.78uM -0.0264 | [6]; compound concentration: 1.56uM -0.0198 | [6]; compound concentration: 3.13uM -0.0986 | [6]; compound concentration: 6.25uM 0.0318 | [6]; compound concentration: 12.5uM -0.0982 | [6]; compound concentration: 25uM -0.201 | [6]; compound concentration: 50uM 0.0391 | [6]; compound concentration: 100uM -0.0818 | [6]; compound concentration: 200uM -0.0885 | [7]; compound concentration: 0.78uM -0.219 | [7]; compound concentration: 1.56uM -0.052 | [7]; compound concentration: 3.13uM -0.00301 | [7]; compound concentration: 6.25uM -0.0872 | [7]; compound concentration: 12.5uM -0.0816 | [7]; compound concentration: 25uM 0.00546 | [7]; compound concentration: 50uM -0.0574 | [7]; compound concentration: 100uM -0.00104 | [7]; compound concentration: 200uM -0.228 | [8]; compound concentration: 0.78uM -0.0931 | [8]; compound concentration: 1.56uM -0.0394 | [8]; compound concentration: 3.13uM -0.0291 | [8]; compound concentration: 6.25uM 0.0533 | [8]; compound concentration: 12.5uM -0.077 | [8]; compound concentration: 25uM -0.127 | [8]; compound concentration: 50uM -0.0252 | [8]; compound concentration: 100uM -0.0157 | [8]; compound concentration: 200uM -0.158 | [9]; compound concentration: 50uM -0.0453 | [9]; compound concentration: 200uM -0.739 | [10]; compound concentration: 50uM -0.482 | [11]; compound concentration: 50uM 0.019 | [11]; compound concentration: 200uM -0.0885 | [12]; compound concentration: 50uM -0.394 | [12]; compound concentration: 200uM -0.417 | [13]; compound concentration: 50uM -0.135 | [13]; compound concentration: 200uM -0.305 | [14]; compound concentration: 50uM -0.149 | [14]; compound concentration: 200uM -0.291 | [15]; compound concentration: 50uM -0.0998 | [15]; compound concentration: 200uM -0.339 | [16]; compound concentration: 50uM 0.125 | [16]; compound concentration: 200uM -0.807 | [17]; compound concentration: 50uM 0.0941 | [17]; compound concentration: 200uM -0.284 | [18]; compound concentration: 50uM -0.0884 | [18]; compound concentration: 200uM -0.403 | [19]; compound concentration: 50uM -0.0183 | [19]; compound concentration: 200uM -0.573 | [20]; compound concentration: 50uM 0.0513 | [20]; compound concentration: 200uM -0.0659
active: [10]; compound concentration: 200uM -1.44

USP15 (UniProt Q9Y4E8)
UniProt Q9Y4E8, sequence (Q9Y4E8 whole entry): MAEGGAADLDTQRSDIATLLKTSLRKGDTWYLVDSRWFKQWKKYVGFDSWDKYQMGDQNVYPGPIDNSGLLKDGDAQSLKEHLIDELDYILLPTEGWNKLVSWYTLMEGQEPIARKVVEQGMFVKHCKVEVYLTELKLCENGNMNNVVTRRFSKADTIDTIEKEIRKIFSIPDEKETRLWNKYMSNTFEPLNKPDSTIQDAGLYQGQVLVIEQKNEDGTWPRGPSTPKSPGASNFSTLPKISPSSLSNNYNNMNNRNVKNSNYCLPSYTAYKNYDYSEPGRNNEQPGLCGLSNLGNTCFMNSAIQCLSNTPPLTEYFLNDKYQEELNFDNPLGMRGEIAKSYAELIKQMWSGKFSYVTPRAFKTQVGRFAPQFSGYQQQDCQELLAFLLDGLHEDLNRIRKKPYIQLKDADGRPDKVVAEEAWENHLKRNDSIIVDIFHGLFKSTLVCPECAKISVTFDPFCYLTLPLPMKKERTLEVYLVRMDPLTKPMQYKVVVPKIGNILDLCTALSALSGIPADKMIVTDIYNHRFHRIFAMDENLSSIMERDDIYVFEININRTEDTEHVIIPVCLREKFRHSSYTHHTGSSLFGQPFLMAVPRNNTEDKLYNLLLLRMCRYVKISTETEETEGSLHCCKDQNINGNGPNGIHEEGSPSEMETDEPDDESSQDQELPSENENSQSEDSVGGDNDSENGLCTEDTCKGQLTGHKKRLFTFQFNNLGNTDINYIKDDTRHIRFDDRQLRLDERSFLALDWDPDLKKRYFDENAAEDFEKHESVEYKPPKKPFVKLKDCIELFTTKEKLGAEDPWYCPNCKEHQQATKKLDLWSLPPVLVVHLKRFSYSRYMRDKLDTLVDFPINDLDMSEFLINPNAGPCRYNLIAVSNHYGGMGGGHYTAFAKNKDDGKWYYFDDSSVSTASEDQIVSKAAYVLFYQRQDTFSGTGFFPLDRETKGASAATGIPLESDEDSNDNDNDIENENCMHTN
active: [10]; compound concentration: 200uM -1.38 | [16]; compound concentration: 200uM -1.85 | [17]; compound concentration: 200uM -1.06 | [19]; compound concentration: 200uM -1.88
inactive: [1]; compound concentration: 50uM -0.208 | [1]; compound concentration: 200uM -0.456 | [2]; compound concentration: 50uM -0.352 | [2]; compound concentration: 200uM -0.178 | [3]; compound concentration: 50uM -0.273 | [3]; compound concentration: 200uM -0.899 | [4]; compound concentration: 50uM 0.0231 | [4]; compound concentration: 200uM 0.118 | [5]; compound concentration: 50uM -0.104 | [5]; compound concentration: 200uM -0.0799 | [6]; compound concentration: 0.78uM -0.111 | [6]; compound concentration: 1.56uM 0.00504 | [6]; compound concentration: 3.13uM -0.0668 | [6]; compound concentration: 6.25uM 0.00578 | [6]; compound concentration: 12.5uM 0.00284 | [6]; compound concentration: 25uM -0.194 | [6]; compound concentration: 50uM -0.0476 | [6]; compound concentration: 100uM -0.0886 | [6]; compound concentration: 200uM -0.0894 | [7]; compound concentration: 0.78uM -0.15 | [7]; compound concentration: 1.56uM -0.0871 | [7]; compound concentration: 3.13uM -0.0689 | [7]; compound concentration: 6.25uM -0.0495 | [7]; compound concentration: 12.5uM -0.0456 | [7]; compound concentration: 25uM -0.00914 | [7]; compound concentration: 50uM -0.0377 | [7]; compound concentration: 100uM -0.0901 | [7]; compound concentration: 200uM -0.162 | [8]; compound concentration: 0.78uM -0.089 | [8]; compound concentration: 1.56uM -0.101 | [8]; compound concentration: 3.13uM -0.0661 | [8]; compound concentration: 6.25uM 0.0971 | [8]; compound concentration: 12.5uM -0.119 | [8]; compound concentration: 25uM -0.0896 | [8]; compound concentration: 50uM -0.0399 | [8]; compound concentration: 100uM -0.0575 | [8]; compound concentration: 200uM -0.135 | [9]; compound concentration: 50uM -0.143 | [9]; compound concentration: 200uM -0.873 | [10]; compound concentration: 50uM -0.696 | [11]; compound concentration: 50uM -0.321 | [11]; compound concentration: 200uM -0.664 | [12]; compound concentration: 50uM -0.611 | [12]; compound concentration: 200uM -0.533 | [13]; compound concentration: 50uM -0.368 | [13]; compound concentration: 200uM -0.462 | [14]; compound concentration: 50uM -0.242 | [14]; compound concentration: 200uM -0.334 | [15]; compound concentration: 50uM -0.289 | [15]; compound concentration: 200uM -0.43 | [16]; compound concentration: 50uM -0.407 | [17]; compound concentration: 50uM -0.105 | [18]; compound concentration: 50uM -0.404 | [18]; compound concentration: 200uM -0.641 | [19]; compound concentration: 50uM -0.779 | [20]; compound concentration: 50uM 0.0422
